{"source": "ChEMBL document CHEMBL5606460", "about": "“ASAP - DENV-2 NS2B-NS3 protease fluorescence single point” (2024)", "target": "Genome polyprotein (dengue virus type 2) (UniProt P29990)", "key": {"[1]": {"conditions": "Thailand/16681/1984, Concentration 25.0 uM, Number of replicates 1.0"}}, "note": "Hit rate of the full screen: of about 2,000 compounds, about 110 (5.5%) showed an effect of 50% or more. The full list was thinned out, with strong results kept by preference. Non-standard residues stand in square brackets, D forms with d. Residues, ends and D or L forms follow the SMILES beside them. Phg = N[C@H](C(=O)O)c1ccccc1; 4Amb = NCc1ccc(C(=O)O)cc1; Nle = CCCC[C@H](N)C(=O)O"}
{"smiles": "CCCC[C@H](NC(C)=O)C(=O)N[C@H](C(=O)NCc1ccc(C(N)=O)cc1)c1ccccc1", "note": "(Ac-[Nle]-[Phg]-[4Amb]-NH2)", "values": [{"measurement": "inhibition", "setting": "Thailand/16681/1984, Concentration 49.5 uM, Number of replicates 2.0, Standard deviation 0.4432432329236086 %", "value": -1.46, "unit": "%"}, {"measurement": "inhibition", "setting": "Thailand/16681/1984, Concentration 99.01 uM, Number of replicates 2.0, Standard deviation 0.9541533154251546 %", "value": -0.354, "unit": "%"}, {"measurement": "inhibition", "setting": "Thailand/16681/1984, Concentration 198.0 uM, Number of replicates 2.0, Standard deviation 1.9838414541082603 %", "value": 1.79, "unit": "%"}]}
{"smiles": "CCCC[C@H](NC(C)=O)C(=O)N[C@H](C(=O)NCc1ccc(C(N)=O)cc1)c1ccc(OCc2ccccc2)cc1", "values": [{"measurement": "inhibition", "setting": "Thailand/16681/1984, Concentration 49.5 uM, Number of replicates 2.0, Standard deviation 4.54767597440597 %", "value": 18.2, "unit": "%"}, {"measurement": "inhibition", "setting": "Thailand/16681/1984, Concentration 99.01 uM, Number of replicates 2.0, Standard deviation 0.08657569598756192 %", "value": 99.9, "unit": "%"}, {"measurement": "inhibition", "setting": "Thailand/16681/1984, Concentration 198.0 uM, Number of replicates 2.0, Standard deviation 0.08274539039489186 %", "value": 99.7, "unit": "%"}]}
{"smiles": "CCCC[C@H](NC(C)=O)C(=O)N[C@H](C(=O)NCc1ccc(CN)cc1)c1ccc(OCc2ccccc2)cc1", "values": [{"measurement": "inhibition", "setting": "Thailand/16681/1984, Concentration 49.5 uM, Number of replicates 2.0, Standard deviation 1.556187076043376 %", "value": -3.73, "unit": "%"}, {"measurement": "inhibition", "setting": "Thailand/16681/1984, Concentration 99.01 uM, Number of replicates 2.0, Standard deviation 1.4164928639405643 %", "value": 9.94, "unit": "%"}, {"measurement": "inhibition", "setting": "Thailand/16681/1984, Concentration 198.0 uM, Number of replicates 2.0, Standard deviation 0.0753329398535839 %", "value": 99.6, "unit": "%"}]}
{"smiles": "CCCC[C@H](NC(C)=O)C(=O)N[C@H](C(=O)Nc1cccc(C(N)=O)c1)c1ccc(OCc2ccccc2)cc1", "values": [{"measurement": "inhibition", "setting": "Thailand/16681/1984, Concentration 49.5 uM, Number of replicates 2.0, Standard deviation 1.3015902921422546 %", "value": -0.513, "unit": "%"}, {"measurement": "inhibition", "setting": "Thailand/16681/1984, Concentration 99.01 uM, Number of replicates 2.0, Standard deviation 0.5153915569037094 %", "value": 3.33, "unit": "%"}, {"measurement": "inhibition", "setting": "Thailand/16681/1984, Concentration 198.0 uM, Number of replicates 2.0, Standard deviation 0.5711740910196359 %", "value": 8.87, "unit": "%"}]}
{"smiles": "CCCC[C@H](NC(C)=O)C(=O)N[C@@H](C(=O)NCc1ccc(C(N)=O)cc1)c1ccc(OCc2ccccc2)cc1", "values": [{"measurement": "inhibition", "setting": "Thailand/16681/1984, Concentration 49.5 uM, Number of replicates 2.0, Standard deviation 1.1393107429607887 %", "value": -2.14, "unit": "%"}, {"measurement": "inhibition", "setting": "Thailand/16681/1984, Concentration 99.01 uM, Number of replicates 2.0, Standard deviation 1.3468928227151291 %", "value": -2.15, "unit": "%"}, {"measurement": "inhibition", "setting": "Thailand/16681/1984, Concentration 198.0 uM, Number of replicates 2.0, Standard deviation 1.6817028564994563 %", "value": -0.786, "unit": "%"}]}
{"smiles": "c1cnc(C2CCN(Cc3c[nH]c4ccccc34)CC2)nc1", "values": [{"measurement": "inhibition", "setting": "Thailand/16681/1984, Concentration 49.5 uM, Number of replicates 2.0, Standard deviation 0.0814293971969877 %", "value": -4.94, "unit": "%"}, {"measurement": "inhibition", "setting": "Thailand/16681/1984, Concentration 99.01 uM, Number of replicates 2.0, Standard deviation 1.1974150626674833 %", "value": -3.24, "unit": "%"}, {"measurement": "inhibition", "setting": "Thailand/16681/1984, Concentration 198.0 uM, Number of replicates 2.0, Standard deviation 1.6263665310687148 %", "value": -1.42, "unit": "%"}]}
{"smiles": "COC(=O)c1csc(Cn2ncc(C3CCNCC3)c2C)n1", "values": [{"measurement": "inhibition", "setting": "Thailand/16681/1984, Concentration 49.5 uM, Number of replicates 2.0, Standard deviation 0.7717951129802201 %", "value": -5.62, "unit": "%"}, {"measurement": "inhibition", "setting": "Thailand/16681/1984, Concentration 99.01 uM, Number of replicates 2.0, Standard deviation 0.8815947340216488 %", "value": -4.23, "unit": "%"}, {"measurement": "inhibition", "setting": "Thailand/16681/1984, Concentration 198.0 uM, Number of replicates 2.0, Standard deviation 1.4332580373412276 %", "value": -2.98, "unit": "%"}]}
{"smiles": "O=C(Cc1cnc[nH]1)NC1CCN(C(=O)c2cccc3[nH]ncc23)CC1", "values": [{"measurement": "inhibition", "setting": "Thailand/16681/1984, Concentration 49.5 uM, Number of replicates 2.0, Standard deviation 0.5712330544607026 %", "value": -0.001, "unit": "%"}, {"measurement": "inhibition", "setting": "Thailand/16681/1984, Concentration 99.01 uM, Number of replicates 2.0, Standard deviation 0.88648652906749 %", "value": 0.297, "unit": "%"}, {"measurement": "inhibition", "setting": "Thailand/16681/1984, Concentration 198.0 uM, Number of replicates 2.0, Standard deviation 1.4162803173835237 %", "value": -0.087, "unit": "%"}]}
{"smiles": "O=Cc1ccc(N2CCC(C(=O)Nc3n[nH]c4ccc(Br)cc34)CC2)cc1", "values": [{"measurement": "inhibition", "setting": "[1]", "value": 10.1, "unit": "%"}]}
{"smiles": "CCN(CC)S(=O)(=O)c1ccc(NC(=O)C2CCN(c3ccc(C=O)cc3)CC2)cc1", "values": [{"measurement": "inhibition", "setting": "[1]", "value": 12.2, "unit": "%"}]}
{"smiles": "O=C(Nc1cc2c(cc1C1CC1)CNC2)c1cc(F)cc2[nH]ncc12", "values": [{"measurement": "inhibition", "setting": "Thailand/16681/1984, Concentration 99.5 uM, Number of replicates 2.0, Standard deviation 0.34945873996674337 %", "value": 63.1, "unit": "%"}, {"measurement": "inhibition", "setting": "Thailand/16681/1984, Concentration 295.6 uM, Number of replicates 2.0, Standard deviation 0.6526301250248825 %", "value": 85.2, "unit": "%"}]}
{"smiles": "COc1cc(Cc2c(-c3ccc(F)cc3)noc2C)nc(N2CCNCC2)n1", "values": [{"measurement": "inhibition", "setting": "Thailand/16681/1984, Concentration 49.5 uM, Number of replicates 2.0, Standard deviation 0.4285559202279565 %", "value": -0.048, "unit": "%"}, {"measurement": "inhibition", "setting": "Thailand/16681/1984, Concentration 99.01 uM, Number of replicates 2.0, Standard deviation 0.4007548684992308 %", "value": 1.07, "unit": "%"}, {"measurement": "inhibition", "setting": "Thailand/16681/1984, Concentration 198.0 uM, Number of replicates 2.0, Standard deviation 0.4757654271085549 %", "value": 6.24, "unit": "%"}]}
{"smiles": "O=Cc1ccc(N2CCC(C(=O)NCc3c(F)ccc(F)c3F)CC2)cc1", "values": [{"measurement": "inhibition", "setting": "[1]", "value": 12.3, "unit": "%"}]}
{"smiles": "O=Cc1ccc(N2CCC(C(=O)NCCc3ccc(Cl)c(Cl)c3)CC2)cc1", "values": [{"measurement": "inhibition", "setting": "[1]", "value": 11.5, "unit": "%"}]}
{"smiles": "CCN(CC)C1CCN(C(=O)C2CCN(c3ccc(C=O)cc3)CC2)CC1", "values": [{"measurement": "inhibition", "setting": "[1]", "value": 12.6, "unit": "%"}]}
{"smiles": "C[C@@H](NC(=O)c1cc(Cl)ccc1NS(=O)(=O)c1ccc(Oc2ccccc2Cl)cc1)C1COC1", "values": [{"measurement": "inhibition", "setting": "Thailand/16681/1984, Concentration 49.5 uM, Number of replicates 2.0, Standard deviation 0.4885797549298071 %", "value": 59.2, "unit": "%"}, {"measurement": "inhibition", "setting": "Thailand/16681/1984, Concentration 99.01 uM, Number of replicates 2.0, Standard deviation 0.152624190876378 %", "value": 68.4, "unit": "%"}, {"measurement": "inhibition", "setting": "Thailand/16681/1984, Concentration 198.0 uM, Number of replicates 2.0, Standard deviation 0.02447349481851786 %", "value": 59.2, "unit": "%"}]}
{"smiles": "C[C@@H](NC(=O)c1cc(Cl)ccc1NS(=O)(=O)c1ccc(Oc2ccccc2Cl)cc1)[C@H]1CCCO1", "values": [{"measurement": "inhibition", "setting": "Thailand/16681/1984, Concentration 49.5 uM, Number of replicates 2.0, Standard deviation 0.29635236214386457 %", "value": 82.5, "unit": "%"}, {"measurement": "inhibition", "setting": "Thailand/16681/1984, Concentration 99.01 uM, Number of replicates 2.0, Standard deviation 0.052507555399236044 %", "value": 84.4, "unit": "%"}, {"measurement": "inhibition", "setting": "Thailand/16681/1984, Concentration 198.0 uM, Number of replicates 2.0, Standard deviation 0.13838732262418607 %", "value": 80.7, "unit": "%"}]}
{"smiles": "Cc1cnccc1NC(=O)c1cc(C2CCCC2)n(C)c1C", "values": [{"measurement": "inhibition", "setting": "Thailand/16681/1984, Concentration 49.5 uM, Number of replicates 2.0, Standard deviation 1.895573393565592 %", "value": -3.53, "unit": "%"}, {"measurement": "inhibition", "setting": "Thailand/16681/1984, Concentration 99.01 uM, Number of replicates 2.0, Standard deviation 0.7217418528634704 %", "value": -1.88, "unit": "%"}, {"measurement": "inhibition", "setting": "Thailand/16681/1984, Concentration 198.0 uM, Number of replicates 2.0, Standard deviation 1.3851925911876457 %", "value": 0.718, "unit": "%"}]}
{"smiles": "C[C@@H](CS(C)(=O)=O)NC(=O)c1cc(Cl)ccc1NS(=O)(=O)c1ccc(Oc2ccccc2Cl)cc1", "values": [{"measurement": "inhibition", "setting": "Thailand/16681/1984, Concentration 49.5 uM, Number of replicates 2.0, Standard deviation 0.5989303195749703 %", "value": 51.1, "unit": "%"}, {"measurement": "inhibition", "setting": "Thailand/16681/1984, Concentration 99.01 uM, Number of replicates 2.0, Standard deviation 0.4213875631597994 %", "value": 57, "unit": "%"}, {"measurement": "inhibition", "setting": "Thailand/16681/1984, Concentration 198.0 uM, Number of replicates 2.0, Standard deviation 0.24651523106627876 %", "value": 43, "unit": "%"}]}
